Source: PubChem BioAssay AID1159580 (chemical genetic matrix, 2015)
Out of some 5,500 compounds screened, about 2,000 (36%) were called active. Inconclusive results (about 18%) are left out. Rule as the data show it: active = normalized growth mostly below about 0.91 (no sharp cut-off); inconclusive = no clear call, values can overlap the other calls; inactive = mostly above about 0.92. The list shows a part of the results.

Assay: chemical genetic growth profiling, strain panel (AID 1159580);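 also: tested at 20 µM; growth read once vehicle control cultures reached saturation at 30 °C; 1 = growth at the plate median or of vehicle wells; lower values mean less growth of the strain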
Settings: S. cerevisiae deletion strains, growth OD

Measured: normalized growth

COC(=O)c1c(C)cc(O)cc1O
inactive: locus YAL021C, strain ccr4, stronger effect = lower value 1.02 | locus YAL026C, strain drs2, stronger effect = lower value 1 | locus YAL030W, strain snc1, stronger effect = lower value 1 | locus YBL061C, strain skt5, stronger effect = lower value 1.02 | locus YBR009C, strain hhf1, stronger effect = lower value 1 | locus YBR023C, strain chs3, stronger effect = lower value 1.01 | locus YBR171W, strain sec66, stronger effect = lower value 1 | locus YBR231C, strain swc5, stronger effect = lower value 1.01 | locus YBR279W, strain paf1, stronger effect = lower value 1.02 | locus YCL011C, strain gbp2, stronger effect = lower value 1.01 | locus YCL016C, strain dcc1, stronger effect = lower value 1.01 | locus YCL061C, strain MRC1, stronger effect = lower value 1.01 | locus YCL069W, strain vba3, stronger effect = lower value 0.999 | locus YCR088W, strain abp1, stronger effect = lower value 0.994 | locus YDL005C, strain med2, stronger effect = lower value 1.01 | locus YDL040C, strain nat1, stronger effect = lower value 1 | locus YDR001C, strain nth1, stronger effect = lower value 0.998 | locus YDR069C, strain doa4, stronger effect = lower value 1.01 | locus YDR137W, strain rgp1, stronger effect = lower value 1 | locus YDR159W, strain sac3, stronger effect = lower value 1.02 | locus YDR195W, strain ref2 1.05 | locus YDR297W, strain sur2, stronger effect = lower value 1.01 | locus YDR334W, strain swr1, stronger effect = lower value 1.01 | locus YDR335W, strain msn5, stronger effect = lower value 1.01 | locus YDR392W, strain spt3, stronger effect = lower value 0.978 | locus YEL003W, strain gim4, stronger effect = lower value 1.01 | locus YEL037C, strain rad23, stronger effect = lower value 1.01 | locus YEL061C, strain CIN8 (second series), stronger effect = lower value 1.01 | locus YER015W, strain faa2, stronger effect = lower value 1 | locus YER016W, strain bim1, stronger effect = lower value 1.01 | locus YER111C, strain swi4, stronger effect = lower value 1.03 | locus YER155C, strain BEM2 (second series), stronger effect = lower value 0.995 | locus YFR010W, strain ubp6, stronger effect = lower value 1.02 | locus YGL167C, strain pmr1, stronger effect = lower value 1.01 | locus YGL173C, strain kem1, stronger effect = lower value 1.02 | locus YGL227W, strain vid30, stronger effect = lower value 1 | locus YGL240W, strain doc1, stronger effect = lower value 1 | locus YGL253W, strain hxk2, stronger effect = lower value 1.01 | locus YHR013C, strain ard1, stronger effect = lower value 1.03 | locus YHR027C, strain rpn1, stronger effect = lower value 1.02 | locus YHR030C, strain SLT2, stronger effect = lower value 0.994 | locus YHR079C, strain IRE1, stronger effect = lower value 0.996 | locus YHR142W, strain chs7, stronger effect = lower value 1 | locus YJL092W, strain hpr5, stronger effect = lower value 0.998 | locus YJL095W, strain BCK1 (second series), stronger effect = lower value 1 | locus YJL095W, strain BCK1, stronger effect = lower value 0.984 | locus YJL115W, strain asf1, stronger effect = lower value 1.01 | locus YJL129C, strain trk1, stronger effect = lower value 1 | locus YJL154C, strain vps35, stronger effect = lower value 1.01 | locus YJL164C, strain tpk1, stronger effect = lower value 1.01 | locus YJL166W, strain qcr8, stronger effect = lower value 0.998 | locus YJL187C, strain SWE1, stronger effect = lower value 1.01 | locus YJR066W, strain TOR1, stronger effect = lower value 0.948 | locus YKL160W, strain elf1, stronger effect = lower value 1 | locus YKR026C, strain gcn3, stronger effect = lower value 1 | locus YKR091W, strain srl3, stronger effect = lower value 1.01 | locus YLL001W, strain dnm1, stronger effect = lower value 1.02 | locus YLL026W, stronger effect = lower value 0.996 | locus YLL041C, strain sdh2, stronger effect = lower value 1.01 | locus YLR027C, strain aat2, stronger effect = lower value 1.01 | locus YLR113W, strain HOG1, stronger effect = lower value 1.03 | locus YLR221C, strain rsa3, stronger effect = lower value 0.999 | locus YLR258W, strain gsy2, stronger effect = lower value 1.01 | locus YLR262C, strain YPT6 (second series), stronger effect = lower value 0.985 | locus YLR320W, strain mms22, stronger effect = lower value 1.01 | locus YLR342W, strain FKS1, stronger effect = lower value 1.01 | locus YLR357W, strain rsc2, stronger effect = lower value 1.03 | locus YLR370C, strain arc18, stronger effect = lower value 0.992 | locus YLR384C, strain iki3, stronger effect = lower value 1.01 | locus YML120C, strain ndi1, stronger effect = lower value 0.993 | locus YMR058W, strain fet3, stronger effect = lower value 1.01 | locus YMR125W, strain sto1, stronger effect = lower value 1.02 | locus YMR129W, stronger effect = lower value 1.01 | locus YMR205C, strain PFK2, stronger effect = lower value 1.01 | locus YMR231W, strain pep5, stronger effect = lower value 1.01 | locus YNL071W, strain lat1, stronger effect = lower value 0.987 | locus YNL183C, strain NPR1, stronger effect = lower value 0.917 | locus YNL209W, strain ssb2, stronger effect = lower value 1.01 | locus YNL248C, strain rpa49, stronger effect = lower value 1.01 | locus YNL322C, strain KRE1 (second series), stronger effect = lower value 1 | locus YNR049C, strain mso1, stronger effect = lower value 1 | locus YOR001W, strain rrp6, stronger effect = lower value 1 | locus YOR070C, strain gyp1, stronger effect = lower value 1 | locus YOR080W, strain dia2, stronger effect = lower value 1.01 | locus YOR083W, strain WHI5, stronger effect = lower value 1.01 | locus YOR106W, strain vam3, stronger effect = lower value 0.999 | locus YOR231W, strain MKK1, stronger effect = lower value 0.987 | locus YOR265W, strain rbl2, stronger effect = lower value 0.999 | locus YOR270C, strain vph1, stronger effect = lower value 0.961 | locus YOR290C, strain snf2, stronger effect = lower value 1.01 | locus YPL051W, strain arl3, stronger effect = lower value 1 | locus YPL078C, strain atp4, stronger effect = lower value 0.999 | locus YPL106C, strain sse1, stronger effect = lower value 0.982 | locus YPL240C, strain hsp82, stronger effect = lower value 0.996 | locus YPL256C, strain CLN2, stronger effect = lower value 1.01
